Laboratory results published in the supplement of paper PMC6555819.

What was measured:
Assay in all cases: PBM binding z-score (relative to random genomic background probes); higher = stronger binding; sequences stand for … in GC…GCGATTGACAGCGTAGAATGAAGG
[1] = tested on: RARb homodimer (NR concentration 270 nM)
How it was run: (§1)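 Scanned fluorescence from custom Agilent 4×180K protein-binding microarrays was regression-normalized. Binding z-scores use random background probes as reference. Ligand-free nuclear receptor dimers were incubated on the arrays for 1 h and detected with antibodies against each partner (one per run).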

[2] = tested on: RARg:RXRa (NR concentration 270 nM, RXRa partner concentration 90 nM)
How it was run: as §1

[3] = tested on: RARg homodimer (NR concentration 270 nM)
How it was run: as §1

[4] = tested on: RXRa DBDmut IVT, anti-RXR (DBD mutation: RXRa K156A/R161A, NR concentration 90 nM)
How it was run: as §1

[5] = tested on: RXRa homodimer (NR concentration 180 nM)
How it was run: as §1

[6] = tested on: THRa:RXRa (NR concentration 90 nM, RXRa partner concentration 90 nM)
How it was run: as §1

[7] = tested on: THRa homodimer (NR concentration 90 nM)
How it was run: as §1

[8] = tested on: VDR:RXRa (NR concentration 270 nM, RXRa partner concentration 90 nM)
How it was run: as §1

[9] = tested on: VDR homodimer (NR concentration 270 nM)
How it was run: as §1

| Sequence | PBM binding z-score [1] | PBM binding z-score [2] | PBM binding z-score [3] | PBM binding z-score [4] | PBM binding z-score [5] | PBM binding z-score [6] | PBM binding z-score [7] | PBM binding z-score [8] | PBM binding z-score [9] |
| --- | --- | --- | --- | --- | --- | --- | --- | --- | --- |
| CGAACGAGGTCAAGGACAGTGAATCTCCGCACGC | 4.19 | 6.33 | 6.59 | 4.23 | 7.03 | 4.43 | 3.19 | 5.09 | 3.5 |
| CCTCGTTGGTCAGGAGGTCACACACCGGATATGA | 4.36 | 5.12 | 4.22 | 0.642 | 4.63 | 3.54 | 2.26 | 3.77 | 2.22 |
| CCGACTGGTGCATAAGGTTACCATAAGCCAGCCC | 1.25 | 0.548 | 0.37 | 0.0565 | 0.963 | 1.99 | 1.58 | 0.347 | 0.347 |
| ATTATTAGTTGACTTAGGGCAACCGATACGACGC | 1.41 | 1.11 | 1.23 | 0.507 | 0.918 | 1.65 | 1.03 | 0.926 | 1.41 |
| ACTAGTTGGTTAGCTGAGGTCACACACAATTCGG | 4.12 | 3.62 | 3.42 | 1.62 | 3.95 | 4.7 | 5.36 | 4.03 | 3.78 |
| CGTCAAAGTTCAACTAAGGTAACGTAAAGCACGC | 4.51 | 5.92 | 6.41 | 4.68 | 5.28 | 5.33 | 1.93 | 4.74 | 3.26 |
| CGTCCAGGGTCATAGGAGGTCAGTGAAGACAGAT | 4.98 | 6.27 | 6.23 | 3.62 | 6.72 | 5.12 | 2.18 | 6.65 | 4.31 |
| CTCGAAAGGTCGTGCTCAGCTGAGTATACCAAAC | 2.34 | 4.28 | 3.82 | 2.32 | 4.89 | 2.19 | -0.199 | 3.17 | 0.89 |
| CCGACTGGGTCAAGGTTACCATAACGCACAGCCA | 3.15 | 3.98 | 4.05 | 0.852 | 3.59 | 2.83 | 1.51 | 2.05 | 1.02 |
| ACTATTAGTGGACTTAGGGCAACCGATACGACGC | 0.427 | 0.269 | 0.779 | 0.397 | 0.286 | 1.17 | 0.136 | 0.119 | 0.0269 |
| CCAGACAGGTGAAAGGTAATTCAGTCTGGTACGC | 0.45 | 1.04 | 0.643 | -0.17 | 1.68 | 0.696 | -0.243 | 0.632 | -0.314 |
| TGAATGAGGTTATCAGATCAGGGAACGTTGCAAA | 0.317 | 1.62 | 1.06 | 0.731 | 1.99 | 2.02 | 0.233 | 1.04 | 0.273 |
| CCTCGTAGGACAGAAGGTCAGAGCTGTCCGCTTT | 3.4 | 3.02 | 3.4 | 0.251 | 2.18 | 1.7 | -0.0633 | 1.13 | 0.412 |
| TTACCAAGGTGAGCTGAGGTCGTTGTTCCAACTC | 1.84 | 1.31 | 0.592 | 0.437 | 1.42 | 4.75 | 2.02 | 4.15 | 2.12 |
| CCTAATTGGTCAAGGTCACACACGCTATAGGTAC | 4.67 | 4.73 | 4.86 | 2.36 | 4.64 | 4.34 | 4.13 | 4.03 | 3.38 |
| CCTTACGGGTCACTGAAAGGTTATAGCATTTGGA | 4.08 | 6.85 | 4.86 | 1.54 | 5.63 | 3.44 | 0.371 | 4.52 | 1.14 |
| TCTTGTAGATCAATAGAGGTTACGAAAGTGCGCT | 1.7 | 1.05 | 0.657 | 0.65 | 1.54 | 2.75 | 0.12 | 2.15 | 0.507 |
| ACTTTTAGTTGACTTAGGGCAACCGATACGACGC | 1.37 | 1.1 | 1.22 | 1.12 | 0.756 | 1.64 | 0.763 | 0.839 | 0.282 |
| AGAATGAGGTTAAGATCAGGGCAACAGAATACAT | 2.23 | 3.86 | 1.76 | 1.17 | 2.78 | 3.57 | 1.44 | 2.23 | 0.984 |
| CCTTACGGGTCACTGACAGGTTATAGCTTTTGGA | 3.45 | 5.62 | 4.37 | 1.64 | 4.7 | 2.82 | 0.24 | 3.56 | 0.718 |
| CGTCAAACTTCAAGGTAACGTAACAGAAAGCAGC | 0.274 | 0.163 | 0.537 | 0.306 | 0.376 | 1.73 | 1.11 | 0.0642 | -0.0172 |
| CGAACGAAGGCATGAGTTGATAGCAAATGCCGAT | -0.914 | -0.373 | -0.278 | -0.249 | -0.113 | -0.643 | -0.827 | -0.373 | -0.193 |
| CTTTACGGGTCACTCCAGGTTATAGCATCGGAGT | 3.36 | 4.62 | 4.65 | 2.29 | 4.54 | 5.08 | 0.775 | 4.46 | 1.88 |
| TCATATAGGTAAAAGGTAAAAGTCGGTGTGGTAA | 0.553 | 0.857 | 0.169 | 1.88 | 1.94 | 0.886 | 0.222 | 1.33 | 0.494 |
| GCATATAGGGAATACAAGGTGAAAGTCCGATTGT | 0.509 | 0.203 | 0.249 | 0.292 | 0.268 | 3.15 | 0.78 | 0.0593 | -0.263 |
| ATCTCTAGGAAAAGTTCAGTGAAAGATCGATAGA | 2.13 | 1.53 | 1.87 | 1.03 | 0.695 | 0.532 | -0.316 | 1.2 | 1.66 |
